# G9a block – qHTS Assay for Inhibitors of Histone Lysine Methyltransferase G9a. G9a H3K9 monomethylation, AlphaScreen, 2 h. Histone-lysine N-methyltransferase EHMT2 (Homo sapiens), Q96KQ7. Potency, µM (titrated, usually from 102 µM), most hits filed as inhibitors. 350,000 tested, 8.8% active; further: nearly all actives have a fitted effect of over 75% in size
#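 AlphaScreen read-out: biotin-H3K9 peptide (500 nM) methylation by 20 nM enzyme with 20 uM SAM, 2 h at room temperature after 15 min compound preincubation; anti-monomethyl H3K9 antibody plus donor/acceptor beads, 10 min dark.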
# BAZ2B inh – qHTS Assay for Inhibitors of BAZ2B; AlphaScreen BAZ2B-H3K14Ac peptide displacement; 360,000 tested, 4.4% active; Potency, µM (doses to about 114 µM), most hits filed as inhibitors; further: nearly all actives have a fitted effect of over 60% in size
#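 Inhibition is scored as reduced AlphaScreen emission. The BAZ2B/b-H3(5-23)K14Ac complex (50 nM each) in PBS pH 7.4, 0.01% Tween-20 meets compound (up to 110 uM) for 30 min at RT before bead addition.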
# HP1b chromo inh – HTS for Inhibitors of HP1-beta Chromodomain Interactions with Methylated Histone Tails; Chromobox protein homolog 1 (Homo sapiens), P83916; AlphaScreen HP1-beta / biotin-H3K9me3 peptide binding; Potency, µM (highest dose often 114 µM), hits mostly inhibitors; 390,000 tested, 0.56% active; further: nearly all actives have a fitted effect of over 70% in size
# Target sequence (P83916 whole entry, looked up): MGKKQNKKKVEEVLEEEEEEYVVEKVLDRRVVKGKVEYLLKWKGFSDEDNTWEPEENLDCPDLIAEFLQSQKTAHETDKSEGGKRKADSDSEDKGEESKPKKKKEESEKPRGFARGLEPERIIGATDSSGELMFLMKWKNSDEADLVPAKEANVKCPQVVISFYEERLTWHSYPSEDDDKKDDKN
#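 Compound inhibition of the preformed complex between 50 nM HP1-beta and 50 nM biotinylated H3K9me3 peptide was read by AlphaScreen. Buffer was PBS pH 7.4 with 0.01% Tween-20. Incubations ran 30 min at room temperature, with 10 ug/mL donor/acceptor beads.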
# JMJD2A Tudor inh – qHTS Assay for Inhibitors of JMJD2A-Tudor Domain; AID 504339, 2011; AlphaScreen JMJD2A-Tudor / H3K4me3 peptide binding; 390,000 tested, 4.4% active; Potency, µM (doses to about 114 µM), most hits filed as inhibitors; further: nearly all actives have a fitted effect of over 50% in size
# PI5P4Ka inh – qHTS for Inhibitors of phosphatidylinositol 5-phosphate 4-kinase (PI5P4K); 330,000 tested, 1.2% active; PI5P4Kalpha enzyme, ADP-Glo luminescence, 60 min; hits give low values; max response, %; active means max response of -50% or lower; inconclusive means between -30% and -50%; inactive means -30% or higher; further: value at the top dose of about 77 µM
# Target sequence (P48426 whole entry, looked up): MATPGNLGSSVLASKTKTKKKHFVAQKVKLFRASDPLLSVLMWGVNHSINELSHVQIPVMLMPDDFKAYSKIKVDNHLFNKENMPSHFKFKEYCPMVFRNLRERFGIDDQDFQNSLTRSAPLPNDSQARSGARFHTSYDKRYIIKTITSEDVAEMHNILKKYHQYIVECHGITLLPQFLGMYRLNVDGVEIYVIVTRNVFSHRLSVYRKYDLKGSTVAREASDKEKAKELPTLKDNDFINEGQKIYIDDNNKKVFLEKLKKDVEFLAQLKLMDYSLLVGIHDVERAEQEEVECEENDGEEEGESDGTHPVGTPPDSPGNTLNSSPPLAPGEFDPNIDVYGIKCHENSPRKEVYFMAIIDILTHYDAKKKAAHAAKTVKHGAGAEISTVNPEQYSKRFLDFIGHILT
#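 Compounds were pin-transferred onto PI5P4Kalpha and substrate in HEPES pH 7.4 buffer with EGTA, CHAPS and 5% DMSO. ATP (5 microM final) started the reaction, which ran 60 minutes at room temperature before ADP-Glo detection.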
# PLK1 PBD block – qHTS for Inhibitors of PLK1-PDB (polo-like kinase 1 - polo-box domain): Primary Screen | Serine/threonine-protein kinase PLK1 (Homo sapiens), P53350 | Plk1 PBD binding of FITC phosphopeptide, fluorescence polarization | Potency, µM, hits mostly inhibitors | 360,000 tested, 2.8% active | AID 720504, 2013; further: series mostly up to about 57 µM; nearly all actives have a fitted effect of over 65% in size
# ADP-Glo counter – qHTS for Inhibitors of PI5P4K: ADP-Glo counter assay. shares compounds with PI5P4Ka inh. ADP-Glo detection counter-screen, luciferase luminescence, no enzyme. Potency, µM (top dose mostly 76.9 µM), actives largely listed as inhibitors. 1,100 tested, under 10 active
# A number is an active result; - = inactive; ? = inconclusive; . = no result shown; [ ] = remark or other dose. The list is not random: actives were taken first. Their share in the collection is about 12%. Unless noted, the call rests on the fitted dose curve; in most records, active means well fitted curve in the direction sought with a large enough effect; inconclusive means small, poorly fitted or top-dose-only effect, or another doubt; inactive means no such curve, though single readings can be large; an effect the other way counts as inactive or inconclusive.
SMILES,G9a block,BAZ2B inh,HP1b chromo inh,JMJD2A Tudor inh,PI5P4Ka inh,PLK1 PBD block,ADP-Glo counter
Cc1cc2c(s1)c1cnn(Cc3ccc(F)cc3)c(=O)c1n2C,.,.,.,-,.,.,.
O=C(NCc1ccco1)c1c2c(nc3ccccc13)CCC2,40µM,50µM,?,?,-71,3µM,-
CS(=O)(=O)N1N=C(c2ccco2)CC1c1ccco1 (stereo not drawn),71µM,50µM,-,-,-64,-,-
COc1ccc2[nH]c3c(c2c1)CCN1C(=O)C(CC(=O)NCC24CC5CC(CC(C5)C2)C4)C[C@H](C(=O)N(C(C)C)C(C)C)[C@@]31C (stereo partly drawn),.,.,-,?,-,-,.
COc1cc(OC)c(OC)cc1CNC(=O)c1cc(S(=O)(=O)N2CCOCC2)ccc1F,-[2.33 µM],-,-,-,-,-,.
Cc1cc(OCC(=O)Nc2cc(-c3nc4ccccc4[nH]3)ccc2C)ccc1Cl,-,-,-,-,.,.,.
N#Cc1ccccc1S(=O)(=O)N1CCN(C(=O)C2COc3ccccc3O2)CC1 (stereo not drawn),?,?,?,?,-52,-,-
Cc1ccccc1C(=O)Nc1cccc(NC(=O)c2ncn[nH]2)c1,-,?,-,-,-,?,.
NC(=O)c1cccc2ccccc12,.,-,-,-,-,-,.
O=C(NCc1ccc(Cl)c(Cl)c1)c1cc(C2CCCCN2C(=O)c2ccccn2)on1 (stereo not drawn),.,.,.,.,-,-,.
Cn1nnc2cc(C(=O)NC3CC3)ccc21,?,-,-,-,-59,-,-
O=S1(=O)CC(N2CCSCC2)CN1Cc1cn(Cc2ccc(F)cc2)nn1 (stereo not drawn),.,.,.,.,-,-,-
CCN1CCN(C(=O)Cn2nc(-c3ccc(Cl)cc3)ccc2=O)CC1,-,-,-,-,?,-,-
Cn1c(=O)c2cc(NC(=O)CCc3ccccc3)ccc2n1-c1ccccc1F,.,.,.,.,-,-,.
NC(=O)CC(NC(=O)c1ccc(Br)cc1)c1ccc(N2CCN(c3ccccc3)CC2)c([N+](=O)[O-])c1 (stereo not drawn),-,?,-,-,-,-,.
Cc1oc2ccc(OCc3ccccc3Cl)cc2c1C(=O)O,-,-,-,-,-61,-,-
O=c1cc(O)c2sc(Nc3cccc(C(F)(F)F)c3)nc2[nH]1,?,-,-,-,-84,-,-
Nc1nc(Nc2ccc(Cl)cc2)nc(NCc2ccco2)c1[N+](=O)[O-],.,?,-,-,-54,-,-
COc1ccc(/C=N/NC(=O)c2ccccc2OCc2ccccc2)c(OC)c1,-,-,-,-,-,-,.
CN1CCN(C(c2ccccc2)c2ccc(Cl)cc2)CC1 (stereo not drawn),-,-,-,-,-52,-,-
CCc1nnc2c(N3CCN(c4cccc(C)c4)C(C)C3)nc3ccccc3n12 (stereo not drawn),?,?,-,?,.,.,.
CCc1ccc(S(=O)(=O)c2nnn3c2nc(NC2CCCCCC2)c2sccc23)cc1,-,-,-,-,.,.,.
O=C(NC1CC1)C1CCN(S(=O)(=O)c2cc([N+](=O)[O-])ccc2Cl)CC1,?,32µM,-,8.9µM,-56,?,-
CC(C)CN1CCCC2(CCN(C(=O)c3cc(C(F)(F)F)cc(C(F)(F)F)c3)CC2)C1,-[12.7 µM],.,.,.,.,.,.
CC(C)(C)NC(=O)Nc1ccc(Cn2cc(C(F)(F)F)ccc2=O)cc1,-,-,-,32µM,-55,24µM,-
SMILES,G9a block,BAZ2B inh,HP1b chromo inh,JMJD2A Tudor inh,PI5P4Ka inh,PLK1 PBD block,ADP-Glo counter
COc1ccccc1-c1nc2ccccc2n(CC(C)C)c1=O,.,.,.,.,-72,24µM,-
O=C(Nc1cccc(Cl)c1)Nc1nnc(-c2ccncc2)s1,-,-,-,-,-60,-,-
Cc1cc2nc(NC(=O)C3(C)CCN3C(=O)C(C)C)[nH]c2cc1C (stereo not drawn),.,.,.,.,?,-,-
COc1cc(C(=O)Nc2scc(-c3ccccc3)c2C(=O)O)cc(OC)c1OC,.,-,-,-,-71,-,-
c1ccc(-c2cc3nc(NCC4CC4)nc(NCC4CCCCC4)c3s2)cc1,.,.,.,.,.,-,-
CCN(CC)CCCN1C(=O)C(O)=C(C(=O)c2ccco2)C1c1cc(OC)ccc1OC (stereo not drawn),?,-,.,.,.,.,.
Cc1ccc(OC2=NS(=O)(=O)c3ccccc32)cc1,?,?,-,?,-,-,.
CCCN1CCC(C)(C(=O)Nc2cccc(OC(C)C)c2)C1 (stereo not drawn),.,.,.,.,-,-,.
Cc1cc2oc(C(=O)Nc3cccc(-c4nc5ccccc5o4)c3)c(C)c2cc1C,-,-,-,-,.,.,.
O=C(NCc1cccs1)Nc1cccc(Cl)c1,.,.,-,-,-,-,.
O=C(/C=C/c1ccccc1Cl)N(Cc1ccc(Cl)cc1)C1CCS(=O)(=O)C1 (stereo not drawn),-,-,-,-,-,-,.
O=C(c1ccncc1)N1CCC2(CCCN(c3ccccc3)C2)CC1,-[12.7 µM],.,.,.,.,.,.
COc1cc(C(=O)Nc2scc(-c3ccc(C)cc3)c2C(=O)O)cc(OC)c1OC,-[0.501 µM],-,-,-,-85,-,-
COc1ccc2c(Sc3ccccc3)c(C(=O)NCCCN3CCCCC3)[nH]c2c1,?,?,-,?,.,.,.
Cc1cc(-c2nc3c4c5c(sc4[nH]c(=O)n3n2)CCC5)c(C)o1,?,50µM,?,?,-59,?,-
O=C(NCc1ccco1)c1ccc([N+](=O)[O-])o1,45µM,45µM,?,56µM,-63,?,-
CC(=O)c1sc2nc(-c3ccco3)ccc2c1N,.,50µM,?,79µM,-61,11µM,-
COc1ccc(-c2csc(NC(=O)c3ccccc3F)c2C(=O)O)cc1,-,-,-,-,-51,-,-
NS(=O)(=O)c1ccc(NC(=O)C2Cc3ccccc3CN2C(=O)c2ccco2)cc1 (stereo not drawn),50µM,50µM,?,40µM,-87,-,-
CN(CC(=O)Nc1ccc(N2CCOCC2)cc1)C(=O)c1ccc(CS(C)(=O)=O)cc1,.,.,-,-,-,-,.

# High-throughput results (PubChem)
